What all share (design): scale not given: direction of the effect not stated beside the values
Test [1] addresses Protein translocase subunit SecA (Escherichia coli (strain K12)) (UniProt P10408). The experiment in a line: Assay to Identify E. coli SecA ATPase Inhibitors. The test is classed as functional. The conditions noted are these: 30 µM.
In test [2] the target is T1, Ubiquitin-activating enzyme e1, putative (Leishmania donovani (strain BPK282A1)) (UniProt E9BSI1).
T1 sequence (whole entry): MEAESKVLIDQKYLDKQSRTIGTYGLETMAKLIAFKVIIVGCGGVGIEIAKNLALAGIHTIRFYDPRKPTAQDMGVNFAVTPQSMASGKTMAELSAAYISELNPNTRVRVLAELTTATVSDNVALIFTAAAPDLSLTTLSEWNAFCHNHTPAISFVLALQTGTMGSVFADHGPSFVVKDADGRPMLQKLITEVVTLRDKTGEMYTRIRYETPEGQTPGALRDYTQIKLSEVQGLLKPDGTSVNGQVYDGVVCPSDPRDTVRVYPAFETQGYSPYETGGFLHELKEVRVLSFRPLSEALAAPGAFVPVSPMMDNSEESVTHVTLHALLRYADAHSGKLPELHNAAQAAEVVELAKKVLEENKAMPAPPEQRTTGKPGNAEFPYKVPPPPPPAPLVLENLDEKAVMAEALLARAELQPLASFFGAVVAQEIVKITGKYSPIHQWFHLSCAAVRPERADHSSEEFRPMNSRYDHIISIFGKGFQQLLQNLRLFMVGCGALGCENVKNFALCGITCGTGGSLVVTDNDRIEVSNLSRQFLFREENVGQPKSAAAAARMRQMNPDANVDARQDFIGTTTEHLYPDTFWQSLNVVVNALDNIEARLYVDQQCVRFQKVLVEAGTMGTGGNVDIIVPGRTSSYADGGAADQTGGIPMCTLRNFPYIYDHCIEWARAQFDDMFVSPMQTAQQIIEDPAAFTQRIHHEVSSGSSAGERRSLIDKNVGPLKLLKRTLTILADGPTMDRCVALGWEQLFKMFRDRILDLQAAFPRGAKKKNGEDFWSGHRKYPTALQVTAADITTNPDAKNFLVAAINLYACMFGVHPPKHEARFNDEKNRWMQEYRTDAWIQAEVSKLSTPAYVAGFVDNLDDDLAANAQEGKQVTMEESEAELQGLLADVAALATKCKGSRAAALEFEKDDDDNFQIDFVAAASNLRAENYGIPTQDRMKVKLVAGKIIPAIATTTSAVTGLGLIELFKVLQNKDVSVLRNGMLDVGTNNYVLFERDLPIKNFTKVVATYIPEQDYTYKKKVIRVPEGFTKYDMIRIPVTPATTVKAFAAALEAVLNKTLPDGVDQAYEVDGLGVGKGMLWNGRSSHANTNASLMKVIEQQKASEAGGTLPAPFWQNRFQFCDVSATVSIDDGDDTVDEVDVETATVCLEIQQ
The experiment in a line: Leishmania donovani Ubiquitin Activating Enzyme (LdE1). The conditions noted are these: 30 µM. It counts as functional.

The target of test [3] is AMP-activated protein kinase, AMPK (Homo sapiens) (UniProt P54646+O43741+P54619+Q9UGJ0+Q9Y478+Q13131+Q9UGI9). The experiment in a line: AMP-dependent Kinase enzyme assay. An in vitro enzyme assay that detects ADP turnover that is directly proportional to AMPK activity. This uses naive AMPK that is activated during the assay with MK-8722. The test is classed as functional. The conditions noted are these: 30 µM.

For test [4], the target named is Sialic acid-binding Ig-like lectin 9 (Homo sapiens) (UniProt Q9Y336). The experiment in a line: Hs-Siglec9 ALPHAscreen SOP 20170721. The conditions noted are these: 10 µM. A general note: In Alpha technology, singlet oxygen from a donor bead excites a nearby acceptor bead.
The subject of test [5] is Trypanosoma cruzi. The experiment in a line: Trypanosoma cruzi phosphomannomutase and mannose-1-phosphate guanylyltransferase assay. The conditions noted are these: 10 µM. The test is classed as functional.
Test [6] concerns the target T2, Arginase-2, mitochondrial (Homo sapiens) (UniProt P78540).
T2 sequence (whole entry): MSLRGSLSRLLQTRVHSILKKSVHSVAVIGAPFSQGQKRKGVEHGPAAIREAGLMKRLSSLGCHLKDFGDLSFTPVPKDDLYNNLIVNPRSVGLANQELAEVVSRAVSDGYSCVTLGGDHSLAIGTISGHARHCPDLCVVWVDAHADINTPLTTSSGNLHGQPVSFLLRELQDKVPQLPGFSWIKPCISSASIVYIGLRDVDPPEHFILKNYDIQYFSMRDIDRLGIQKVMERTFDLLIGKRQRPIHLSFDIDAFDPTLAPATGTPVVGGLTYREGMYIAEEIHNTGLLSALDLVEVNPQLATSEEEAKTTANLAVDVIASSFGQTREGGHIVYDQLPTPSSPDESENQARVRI
The experiment in a line: in vitro enzyme assay to detect the production of urea directly proportional to the activity of Arginase II. Note: in the data most compounds retested in dose-response had high values. The test is classed as functional. The conditions noted are these: 33.3 µM.

For test [7], the target named is T3, Proteasome subunit beta (Trypanosoma cruzi) (UniProt O96673).
T3 sequence (whole entry): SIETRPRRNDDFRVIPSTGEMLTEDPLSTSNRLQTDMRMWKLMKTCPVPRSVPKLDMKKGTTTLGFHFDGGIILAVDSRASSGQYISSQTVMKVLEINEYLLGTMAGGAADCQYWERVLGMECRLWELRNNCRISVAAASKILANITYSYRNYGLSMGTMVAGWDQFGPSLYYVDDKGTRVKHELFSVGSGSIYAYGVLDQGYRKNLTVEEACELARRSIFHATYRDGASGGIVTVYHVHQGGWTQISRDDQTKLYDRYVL
The experiment in a line: Trypanosoma cruzi proteasome chymotrypsin-like activity (TcProtChymo) assay. Note: in the data most compounds retested in dose-response had high values. It counts as functional. The conditions noted are these: 9.37 µM.

The species entered for test [8] is Homo sapiens. The experiment in a line: To identify inhibition of the IFN signalling (Jak-Stat) pathway via expression of an eGFP reporter gene under the control of an IFN-stimulated response element (ISRE) containing MxA promoter. It counts as functional. The conditions noted are these: 30 µM. Background: A reporter such as luciferase makes a cellular process visible.

In test [9] the target is T4, Tyrosyl-tRNA synthetase, putative (Trypanosoma cruzi (strain CL Brener)) (UniProt Q4DSP6).
T4 sequence (whole entry): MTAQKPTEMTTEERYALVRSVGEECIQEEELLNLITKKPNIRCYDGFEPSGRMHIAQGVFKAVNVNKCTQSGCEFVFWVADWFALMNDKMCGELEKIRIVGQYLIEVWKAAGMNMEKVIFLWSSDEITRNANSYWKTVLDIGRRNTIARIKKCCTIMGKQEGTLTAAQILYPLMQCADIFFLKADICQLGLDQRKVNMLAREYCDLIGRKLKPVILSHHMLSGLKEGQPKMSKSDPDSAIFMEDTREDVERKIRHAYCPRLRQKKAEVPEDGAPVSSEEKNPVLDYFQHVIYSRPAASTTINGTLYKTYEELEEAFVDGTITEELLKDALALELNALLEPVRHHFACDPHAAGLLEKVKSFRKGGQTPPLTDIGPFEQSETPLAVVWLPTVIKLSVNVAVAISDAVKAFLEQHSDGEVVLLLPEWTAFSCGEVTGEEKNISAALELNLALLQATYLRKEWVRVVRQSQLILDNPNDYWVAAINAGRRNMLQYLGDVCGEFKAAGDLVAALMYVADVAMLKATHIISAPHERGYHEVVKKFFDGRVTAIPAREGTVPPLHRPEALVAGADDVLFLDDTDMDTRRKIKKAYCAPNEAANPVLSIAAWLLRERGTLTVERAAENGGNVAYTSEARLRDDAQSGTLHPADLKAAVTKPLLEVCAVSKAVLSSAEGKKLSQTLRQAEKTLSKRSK
The experiment in a line: Trypanosoma cruzi tyrosyl tRNA synthetase (TcYRS) _High Tyrosine SOP. Note: in the data most compounds retested in dose-response had high values. The conditions noted are these: 30 µM. It counts as functional.

The target of test [10] is T4, Tyrosyl-tRNA synthetase, putative (Trypanosoma cruzi (strain CL Brener)). The experiment in a line: Trypanosoma cruzi tyrosyl tRNA synthetase (TcYRS) SOP. The test is classed as functional. The conditions noted are these: 30 µM.
For test [11], the target named is Chromo domain-containing protein 1 (Saccharomyces cerevisiae (strain ATCC 204508 / S288c) (Baker's yeast)) (UniProt P32657). The experiment in a line: ScCHD-1 Enzyme Inhibition Assay. Note: in the data most compounds retested in dose-response had high values. It counts as functional. The conditions noted are these: 30 µM.

For some of these results: Entries with a potency or affinity are not part of this list.

Sequence of Sialic acid-binding Ig-like lectin 9 (Homo sapiens) (Q9Y336 whole entry): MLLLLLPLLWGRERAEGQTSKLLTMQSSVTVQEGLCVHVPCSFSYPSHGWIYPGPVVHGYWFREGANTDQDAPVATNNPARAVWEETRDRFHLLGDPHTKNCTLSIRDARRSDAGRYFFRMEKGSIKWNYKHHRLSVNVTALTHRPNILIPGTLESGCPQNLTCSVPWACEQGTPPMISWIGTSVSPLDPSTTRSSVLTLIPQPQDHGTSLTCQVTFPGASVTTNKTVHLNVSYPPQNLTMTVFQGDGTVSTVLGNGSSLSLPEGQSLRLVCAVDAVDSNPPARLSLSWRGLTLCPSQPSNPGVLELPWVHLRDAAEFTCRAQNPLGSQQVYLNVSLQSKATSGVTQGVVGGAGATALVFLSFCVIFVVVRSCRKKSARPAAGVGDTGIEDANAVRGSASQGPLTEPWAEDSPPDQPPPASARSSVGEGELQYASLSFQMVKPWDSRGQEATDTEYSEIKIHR
Sequence of Chromo domain-containing protein 1 (Saccharomyces cerevisiae (strain ATCC 204508 / S288c) (Baker's yeast)) (P32657 whole entry, the tested form may be a part): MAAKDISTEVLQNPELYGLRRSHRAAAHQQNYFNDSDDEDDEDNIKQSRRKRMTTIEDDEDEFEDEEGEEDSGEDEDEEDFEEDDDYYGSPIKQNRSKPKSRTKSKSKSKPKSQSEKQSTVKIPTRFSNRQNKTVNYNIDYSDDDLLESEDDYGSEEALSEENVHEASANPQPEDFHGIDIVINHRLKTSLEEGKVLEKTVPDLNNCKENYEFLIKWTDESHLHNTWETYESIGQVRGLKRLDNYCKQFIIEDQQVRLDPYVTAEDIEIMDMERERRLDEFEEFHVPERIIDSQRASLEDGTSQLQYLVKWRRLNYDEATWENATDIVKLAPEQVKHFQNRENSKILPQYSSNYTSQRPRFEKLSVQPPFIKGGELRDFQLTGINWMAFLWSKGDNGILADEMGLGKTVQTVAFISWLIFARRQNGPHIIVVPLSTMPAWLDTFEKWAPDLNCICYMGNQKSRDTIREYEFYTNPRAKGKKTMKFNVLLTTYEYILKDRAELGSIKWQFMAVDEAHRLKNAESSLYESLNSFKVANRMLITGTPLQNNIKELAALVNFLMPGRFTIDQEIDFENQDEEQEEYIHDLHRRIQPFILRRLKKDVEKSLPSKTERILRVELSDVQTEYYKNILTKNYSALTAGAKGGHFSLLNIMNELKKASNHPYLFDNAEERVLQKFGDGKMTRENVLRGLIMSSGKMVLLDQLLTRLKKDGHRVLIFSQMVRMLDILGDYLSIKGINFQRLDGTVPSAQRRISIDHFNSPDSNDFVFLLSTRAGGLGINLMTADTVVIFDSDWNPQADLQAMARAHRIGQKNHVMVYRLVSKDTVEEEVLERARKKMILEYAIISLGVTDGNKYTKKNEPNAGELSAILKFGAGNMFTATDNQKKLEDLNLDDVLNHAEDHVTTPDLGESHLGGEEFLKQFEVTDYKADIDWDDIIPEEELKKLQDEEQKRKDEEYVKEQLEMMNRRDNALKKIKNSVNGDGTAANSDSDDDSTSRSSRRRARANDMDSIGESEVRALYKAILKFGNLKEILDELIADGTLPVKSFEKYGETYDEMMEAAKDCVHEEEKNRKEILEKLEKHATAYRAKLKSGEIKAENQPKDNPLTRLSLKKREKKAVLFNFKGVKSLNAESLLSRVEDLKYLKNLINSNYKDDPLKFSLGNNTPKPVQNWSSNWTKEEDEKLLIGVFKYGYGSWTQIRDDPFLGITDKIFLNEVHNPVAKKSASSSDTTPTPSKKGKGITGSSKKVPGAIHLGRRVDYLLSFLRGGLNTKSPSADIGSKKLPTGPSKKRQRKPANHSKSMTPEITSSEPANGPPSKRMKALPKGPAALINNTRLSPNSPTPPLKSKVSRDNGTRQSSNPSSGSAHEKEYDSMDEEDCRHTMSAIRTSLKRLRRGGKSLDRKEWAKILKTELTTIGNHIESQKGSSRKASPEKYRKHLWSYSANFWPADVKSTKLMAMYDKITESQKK
Sequence of Protein translocase subunit SecA (Escherichia coli (strain K12)) (P10408 whole entry): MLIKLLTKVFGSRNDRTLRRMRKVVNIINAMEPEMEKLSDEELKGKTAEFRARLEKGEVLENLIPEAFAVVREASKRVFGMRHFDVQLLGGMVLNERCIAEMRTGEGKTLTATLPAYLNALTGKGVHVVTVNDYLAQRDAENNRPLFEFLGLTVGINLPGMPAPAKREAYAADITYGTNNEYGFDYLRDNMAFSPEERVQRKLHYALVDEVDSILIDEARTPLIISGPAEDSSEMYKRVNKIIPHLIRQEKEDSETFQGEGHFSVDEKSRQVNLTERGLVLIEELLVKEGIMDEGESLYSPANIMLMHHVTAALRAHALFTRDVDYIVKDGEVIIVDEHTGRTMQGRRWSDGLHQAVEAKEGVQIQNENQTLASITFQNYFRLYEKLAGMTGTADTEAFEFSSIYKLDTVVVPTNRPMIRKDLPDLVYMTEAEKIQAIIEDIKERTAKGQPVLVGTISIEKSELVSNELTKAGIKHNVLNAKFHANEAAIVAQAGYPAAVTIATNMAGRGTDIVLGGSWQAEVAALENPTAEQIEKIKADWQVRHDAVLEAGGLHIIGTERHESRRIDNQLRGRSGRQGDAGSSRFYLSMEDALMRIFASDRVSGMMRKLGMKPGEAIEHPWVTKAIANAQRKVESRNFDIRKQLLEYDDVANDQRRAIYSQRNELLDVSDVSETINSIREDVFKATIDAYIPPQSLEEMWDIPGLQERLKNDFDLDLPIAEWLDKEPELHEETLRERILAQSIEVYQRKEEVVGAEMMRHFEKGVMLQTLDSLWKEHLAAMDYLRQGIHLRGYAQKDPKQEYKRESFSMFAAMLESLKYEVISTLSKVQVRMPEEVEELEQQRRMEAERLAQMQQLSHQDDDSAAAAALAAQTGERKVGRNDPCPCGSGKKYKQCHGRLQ

For the compound `COc1cccc(N2CCN(Cc3ccc(NC(C)=O)cc3)CC2=O)c1`, the Percent Effect is -2.84% in [1]; 18.1% in test [2]; -5.61% in test [3]; 20.1% in [4]; 6.51% in [5]; 10.2% in test [6]. Also, the Percent Effect was 11.6% in test [7]; 4.1% in test [8]; 4.21% in [9]; 15.4% in [10]; -2.22% in [11].

Regarding `CC(Cn1ccnc1)NC(=O)NCCNC(=O)C(C)C` (stereo unspecified), the Percent Effect in [1] is 2.77%; in [2] it was 23.7%; in test [3], -2.17%; in test [4] it was -3.21%; in test [5], 0.94%; in test [6], -4.6%. In addition, the Percent Effect in test [7] was 15.4%; in test [8], 31.2%; in [9], 3.43%; in [10], 19.5%; in [11], -9.78%.

With `COc1ccc(-c2nnc(SCC(=O)NCC(C)C)[nH]2)c(OC)c1`, the Percent Effect is -5.51% in [1]; 18.4% in [2]; 1.07% in test [3]; -1.8% in test [4]; 4.97% in [5]; 4.73% in test [6]. The Percent Effect in test [7] is 15.8%; in test [8] it was 12.1%; in test [9], 3.19%; in test [10], 18.2%; in test [11] it was -1.07%.

Consider `O=C(NCc1ccccn1)[C@@H]1CCO[C@@H]2CCN(Cc3ccoc3)C[C@H]21`, for which the Percent Effect in test [1] was -4.59%; in test [2], 8.11%; in [3], 7.22%; in [4], -2.83%; in test [5] it was -3.03%; in test [6] it was 0.955%. For the same compound, the Percent Effect in [7] was 17.5%; in test [8] it was 3.21%; in test [9], 4.32%; in [10], 15.4%; in [11], -2.07%.

As to `COc1ccccc1N1CCC(CNCc2cccc(C#N)c2)C1` (stereo unspecified), the Percent Effect was -2.81% in test [1]; 8.11% in [2]; 9.38% in test [3]; -7.09% in test [4]; 3.11% in test [5]; -8.82% in test [6]. Moreover, the Percent Effect was 17.3% in test [7]; -10.4% in [8]; 13.3% in test [9]; 18.5% in [10]; 10.3% in [11].

With `COc1ccc(CCC(=O)NC2CCC(O)CC2)cc1OC` (stereo unspecified), the Percent Effect in test [1] was -5.53%; in [2] it was 13.2%; in test [3], -3.83%; in [4] it was 13%; in test [5], -0.654%; in test [6] it was -3.24%. In addition, the Percent Effect in [7] is 2.12%; in [8], 7.63%; in [9], 2.46%; in [10] it was 6.17%; in [11] it was -1.04%.

Consider `OCC1CCCN1c1cc(NCc2ccc(Cl)s2)ncn1` (stereo unspecified), for which the Percent Effect in [1] was 0.246%; in test [2], 8.86%; in test [3] it was -3.63%; in test [4], -2.18%; in test [5], -1.95%; in [6] it was -3.66%. Moreover, the Percent Effect in [7] was 24%; in test [8], 74.3%; in [9], 4.17%; in test [10], 15.2%; in test [11] it was -15.5%.

In the case of `O=C(Cn1cnc(-c2ccccc2)cc1=O)Nc1ccncc1`, the Percent Effect in test [1] was -2.42%; in test [2], 20.8%; in test [3], -3.34%; in [4], -1.53%; in test [5] it was 2.07%; in test [6] it was 1.94%. Also, the Percent Effect is 16.9% in test [7]; 26.1% in test [8]; 6.35% in test [9]; 16.7% in [10]; -9.23% in test [11].

With `CC(C)COC(C)C(=O)NCc1ccc(N(C)C)cc1` (stereo unspecified), the Percent Effect in test [1] was -2.38%; in [2] it was 23.4%; in [3] it was 3.83%; in [4], -18.6%; in [5], 2.06%; in test [6] it was -2.32%. The Percent Effect in test [7] was 23.4%; in test [8] it was 5.87%; in [9], 5.71%; in test [10] it was 30.6%; in test [11] it was -26.1%.

Take `CN(CC(=O)N1CCN(c2ncccn2)CC1)c1ccc(Cl)cn1`: the Percent Effect in [1] was 0.47%; in [2], 8.11%; in [3], -0.12%; in [4] it was 10.1%; in test [5], 5.79%; in test [6], 14.3%. Besides, the Percent Effect in test [7] was 9.83%; in test [8] it was 16.3%; in test [9], 4.76%; in test [10], 14.6%; in [11], -1.14%.

Consider `Cc1ccc(NC2CCN(C(=O)c3cc[nH]n3)CC2)nn1`, for which the Percent Effect in test [1] is -0.868%; in test [2], 0%; in test [3] it was 8.84%; in test [4], 3.52%; in test [5], -3.01%; in [6], 1.53%. For the same compound, the Percent Effect in [7] is 10.7%; in test [8], -13.4%; in test [9], -0.49%; in [10], -2.44%; in [11], 7.64%.

For the origin of these results see ChEMBL document CHEMBL3988442, “University of Dundee, Small-Polar-MMV Screening Library” (2021).
